In this experiment the test system is Aedes aegypti neuropeptide Y-like receptor 7 (NPYLR7). Nature of the experiment: agonists of mosquito NPYLR7 receptor, primary screen, cell-based, Aedes aegypti, calcium fluorescence, mosquito biting behavior (AID 1259423).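 Note: 0% = vehicle and 100% = reference agonist at the receptor.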 To be noted: HEK293T NPYLR7/Galpha15, GCaMP6s calcium fluorescence, at 10 µM, stronger effect = higher value.
[1] abbreviates: measured here: Max-Min RFU normalised activation.

About 410 (0.15%) of roughly 270,000 compounds were called active. Cut-off read from the data, not from the text of the source: active = activation above about 40%; inactive = the rest, inconclusive results apart. Many of the other results were omitted from the sample, so actives are more common in it than they were.

In the case of `CCCCN(C)C(=O)c1nn(Cc2ccc(S(=O)(=O)N(C)c3ccccc3)cc2)c2ccccc12`, the activation is 11.3% (inactive). Besides, the activation under setting [1] was found to be 10%.
For `CNC(C)c1nc2ccccc2c(=O)n1-c1ccc(Br)cc1` (stereo not drawn) the same measures were 0.997% (inactive) and 9.08%.
For `CC(C)CN(Cc1cc(NC(=O)c2cccc(F)c2)ccc1N(C)C1CCN(C)CC1)C(=O)c1ccccc1Cl`, in that order: 1.98% (inactive) and 1.76%.
For `N#[N+]c1c[nH]c2ccccc2c1=O`, in that order: -8.5% (inactive) and -5.61%.
